BoNT F protease: BoNT F light chain protease inhibition | inhibition, % at 10 µM | Multiplex microsphere protease cleavage assay, flow cytometry | 360,000 tested, 0.22% active | AID 588497; in the data active = inhibition above about 35%, passing the limit was not always enough; inconclusive = no clear call, values can overlap the other calls; also: plate controls were buffer without enzyme for full effect and enzyme alone for no effect
BoNT-A LC inh2: inhibitors of Botulinum neurotoxin A light chain protease; 360,000 tested, 0.17% active; AID 588499; inhibition, % at 10 µM; multiplex microsphere protease substrate cleavage, flow cytometry; also: plate controls were buffer without enzyme for full effect and enzyme alone for no effect
Autofluor counter: flagged as autofluorescent in microsphere protease counterscreen; compound autofluorescence counterscreen, microsphere flow cytometry; active compounds read high; fluorescence intensity (no concentration beside the values); 360,000 tested, 3.1% active; AID 624483; in the data active = fluorescence intensity above about 16000; inconclusive = no clear call, values can overlap the other calls
Anthrax LF prot: blocks Bacillus anthracis lethal factor protease; P15917; 360,000 tested, 0.12% active; AID 588501; multiplex microsphere protease cleavage assay, LF; inhibition, % at 10 µM; also: plate controls were buffer without enzyme for full effect and enzyme alone for no effect
SSB-PriA inh: inhibitors of Klebsiella pneumoniae PriA binding to SSB C-terminal tail; AlphaScreen SSBct-PriA binding, biotinylated peptide; inhibition, % at 33 µM; 430,000 tested, 0.6% active; AID 1272365; in the data active = inhibition mostly above about 37%, no sharp cut-off; inactive = mostly below about 20%;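 also: plate controls were negative control peptide for no effect and reference peptide for full effect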
The depositor's hits bear a star; ? = inconclusive; nt = not tested or not shown; ! = a repeat was not active. In the library only some 3.1% were active in any assay of this set; here they are far more common. Rule as the data show it, unless noted: active = inhibition above about 30%; inconclusive = no clear call, values can overlap the other calls; inactive = below that.

SMILES	BoNT F protease	BoNT-A LC inh2	Autofluor counter	Anthrax LF prot	SSB-PriA inh
CCCCCCn1c(SCC(=O)Nc2cc(C)on2)nc2ccccc2c1=O	-1	-2	16827*	-3	-4
CCOC(=O)CCc1c(C)nc2c(c(C)nn2-c2ccccc2)c1C	4	1	4196	9	-11
COc1ccc(S(=O)(=O)N2CCC(C(=O)c3ccc4c(c3)OCCO4)CC2)cc1	4	1	9619	0	7
COCCn1c(SCc2cc(=O)n3ccccc3n2)nc2c(-c3ccccc3)cn(C)c2c1=O	nt	nt	nt	nt	-29
NNc1ncnc2c1cnn2-c1ccccc1	-1	-2	2954	-2	64*
O=C(c1ccc2c(c1)OCO2)N1CC(c2nc(-c3ccc[nH]c3=O)no2)C1	nt	nt	nt	nt	-11
CNC(=O)c1c(NC(=O)COc2ccc(Cl)cc2)sc(C)c1C	nt	nt	nt	nt	-14
CCc1nnc(-c2cccc(O)c2)o1	nt	nt	nt	nt	5
CC(C)(C)CC(=O)NC(=S)Nc1ccccc1C(F)(F)F	-3	-3	24827*	-1	-8
CCC(=O)N1CCN(c2ccc(NC(=O)c3cccs3)cc2)CC1	-8	-2	17020*	-3	-12
CCN(CC)S(=O)(=O)N1CCC(C(=O)NCCN2CCOCC2)CC1	3	3	22119*	0	-10
O=C(NCc1ccccn1)Nc1ccc2c(c1)OCO2	0	-3	17706*	-2	4
CC(=NNC(=O)c1ccc(NS(=O)(=O)c2cccs2)cc1)c1ccccn1	nt	nt	nt	nt	39*
CC1(C)c2ssc(=S)c2-c2ccccc2N1C(=O)CSC1=NCCS1	4	1	3659	3	73
CCOc1ccccc1NC(=O)c1oc2ccccc2c1NC(=O)c1c(F)cccc1F	nt	nt	nt	nt	9
O=C(Cc1ccccc1)N1CCCC1c1ccccc1 (configuration not stated)	-6	-2	21410*	-2	-11
CCOC(=O)c1sc(NC(=O)c2ccc(=O)[nH]c2)nc1C	37*	2	3444	18	3
Cc1nc(-c2ccccc2F)sc1CNC(=O)NCc1cccs1	nt	nt	nt	nt	-8
COc1ccc(C=Nc2c(-c3ccc(OC)cc3)nc3n2CCS3)cc1	nt	nt	nt	nt	56*
COc1ccc(C=NOCC(=O)NC(c2ccccc2)c2ccccc2)c(OC)c1	nt	nt	nt	nt	-5
COc1cccc(-c2csc(N3CCN(Cc4ccccc4)CC3)n2)c1	-9	-3	24520*	-3	13
CC(C)c1ccc(-n2c(O)c(C=NNC(=O)c3ccncc3)c(=O)[nH]c2=O)cc1	nt	nt	nt	nt	18
Clc1nnc(N/N=C/c2ccccc2)c2ccccc12	-3	-3	16810*	-5	nt
O=S(=O)(c1ccc(Br)s1)N1CCC(Cc2ccccc2)CC1	0	1	23471*	-2	-4
O=C(CN1CCCCCC1)Nc1cccc(Br)c1	-1	-2	20288*	0	-20
SMILES	BoNT F protease	BoNT-A LC inh2	Autofluor counter	Anthrax LF prot	SSB-PriA inh
N#CCCCn1c(-c2ccccc2)noc1=O	-2	?	23665*	-4	4
Nc1nnc(SCC(=O)N2CCN(Cc3ccccc3)CC2)s1	0	?	16406*	2	-3
Cc1ccc(SCc2cc(=O)[nH]c(/N=C(\N)Nc3ccc(C)c(C)c3)n2)cc1	-8	-3	25207*	-1	nt
COc1ccc(NC(C)C(=O)Nc2ccc(C#N)cc2)cc1Cl (configuration not stated)	-5	?	22894*	-2	9
Cc1nn(C)c(C)c1S(=O)(=O)NCC1CCN(C(=O)COc2ccccc2)CC1	nt	nt	nt	nt	4
Cc1ccccc1-c1nc2sc(-c3ccccc3)cc2c(=O)o1	7	?	17440*	-5	-7
CC1(C)C2CCC1(C)C(NC(=O)CCC(=O)O)C2 (configuration not stated)	nt	nt	nt	nt	-6
N#C/C(=C1\CCCN1)c1nc2ccccc2c(=O)[nH]1	-2	-1	2929	-7	-13
CC(=O)NC1(C(F)(F)F)C(=O)Nc2c1c(=O)[nH]c(=O)n2Cc1ccco1 (configuration not stated)	-3	0	4819	4	-4
O=C(c1ccc(=O)[nH]n1)N1CC(c2nc(Cc3ccccc3)no2)C1	nt	nt	nt	nt	-8
COc1cc2ccccc2cc1C(=O)N(CCN(C)C)c1nc2c(OC)ccc(OC)c2s1	-2	-2	5886	-4	46*
COc1ccc(C)cc1NC(=O)CSc1nnc(-c2ccco2)n1Cc1ccco1	-5	-2	17132*	0	-3
NC(=O)CSc1n[nH]c(-c2ccco2)n1	-8	0	4282	3	-11
CCc1cccc(Oc2nn[nH]n2)c1	-4	-3	24949*	0	-9
CCN1CCCc2cc(CCNC(=O)C(=O)Nc3cccc(NC(C)=O)c3)ccc21	nt	nt	nt	nt	54*
COc1nn(CC(=O)N2N=C(C(F)F)CC2(O)C(F)F)cc1[N+](=O)[O-] (configuration not stated)	-4	-3	23495*	-3	-3
CCNC(=O)C(=O)NCCCCN1CCOC(c2ccccc2)C1 (configuration not stated)	nt	nt	nt	nt	-5
COc1ccc(/C=C\C(=O)NCC(=O)NN=Cc2cccc(OC)c2O)cc1	nt	nt	nt	nt	-13
Cc1nn(CC(=O)N(C)C)c(=O)c2ccccc12	1	1	22253*	1	-12
O=C(NCCc1ccoc1)c1cccc(Br)c1	nt	nt	nt	nt	3
O=C1NC(c2ccc(Br)cc2)Nc2sc3c(c21)CCC3 (configuration not stated)	2	1	22598*	-4	-8
CCS(=O)(=O)N1CCC(C(=O)Oc2ccc(C(=O)OC)cc2)CC1	-9	1	5488	-2	4
COC(=O)C1C(=O)C2=C(CC1C)NC(C)=C(C(=O)OC(C)C)C2c1ccc(C)o1 (configuration not stated)	-2	0	23601*	2	-11
O=S(=O)(c1ccccc1)C(Br)(Br)S(=O)(=O)c1ccccc1	nt	nt	nt	nt	-14
O=C(NCCn1nc(-c2ccncc2)ccc1=O)c1ccc(F)c(F)c1	nt	nt	nt	nt	-10
SMILES	BoNT F protease	BoNT-A LC inh2	Autofluor counter	Anthrax LF prot	SSB-PriA inh
O=C(CSc1cn(Cc2ccc(Br)cc2)c2ccccc12)NC1CCCC1	nt	nt	nt	nt	-5
CCCN1C(=O)c2cccc3c(N4CCCCC4)ccc(c23)C1=O	11	32*	4642	14	-130
CCN(CC)c1ccc(N)cc1	-119	0	4311	-65	65*
O=C(CC1CCCCN1S(=O)(=O)c1ccccc1)NC1CCCCC1 (configuration not stated)	nt	nt	nt	nt	28
C[C@@H](C(=O)NCc1ccco1)N1C(=O)N2CCc3c([nH]c4ccccc34)[C@@]2(C)C1=O	-3	0	6197	-6	47*
CC(C)(C)NC(=O)COc1ccc(CNn2nnnc2N)cc1	2	0	3463	2	-2
CCN(CC)S(=O)(=O)c1ccc(C(=O)NCc2cccs2)cc1	-1	1	21571*	2	-6
COc1ccc(N2C(=O)CCC2=O)c(OC)c1	-3	0	4042	1	-6

Screening results deposited in PubChem by several laboratories.
